Wnt act – activates Wnt/beta-catenin signaling in a reporter cell assay | activator, plate reader | activation, % at 9.35 µM | actives 1.2% (n = 300,000); in the data active = activation above about 30%, passing the limit was not always enough;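 note: 0% = neutral control wells and 100% = positive control wells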
HSF1 inh – HSF1 inhibition | NIH3T3-HGL HSE-luciferase, MG132-induced, luminescence 8 h; stronger effect = lower value | activity change, negative = inhibition, % at 7.5 µM (by protocol) | actives 0.77% (n = 300,000) | AID 2098;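 active = more than half of replicate wells show activity change below -50%, luminescence cut by over half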;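 note: luciferase reports HSF-1 transcriptional activity via heat shock element; 0% = median of DMSO wells and -100% = zero luminescence signal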
MITF act – MITF TRPM1 promoter activation in melanoma cells. SK-MEL-5 TRPM1-promoter luciferase, 24 h; % of positive control, neutral wells = 0. activation, % at 12.5 µM. actives 0.75% (n = 300,000);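 active = mean activation of at least 80% with every replicate also reaching 80%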;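 note: 0% = neutral control wells and 100% = parthenolide positive control wells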
esBAF inh – blocks esBAF chromatin remodeling in mouse ES cells; reporter increase, % at 12.5 µM; actives 2% (n = 350,000); Bmi1-luciferase knock-in reporter, 24 h; 100% = twice the neutral-well signal; in the data active = activation above about 40%;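 note: 0% = median of the plate's neutral control wells and 100% = double that signal; a rise in the Bmi1 reporter signal indicates esBAF inhibition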
HSF-1 act – increases HSF-1 driven luciferase reporter signal | AID 504408 | NIH3T3-HGL HSF-1 luciferase reporter, MG132, 8 h; 100% = twice DMSO control signal | activation, % at 9 µM | actives 1.7% (n = 300,000);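 active = mean replicate activation of at least 50% with a set share of replicates each reaching 50%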;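 note: 0% = median of the neutral control wells and 100% = twice that signal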
* marks the source's active call; other numbers are inactive results; ? = inconclusive; . = no result given. This is a sample that favours compounds with a hit; in the whole collection about 3.8% have one here.

SMILES	Wnt act	HSF1 inh	MITF act	esBAF inh	HSF-1 act
O=C(Nc1cccc(F)c1)c1ccc2c(c1)OCCO2	-1	23	36	40	57*
COc1ccc(NC(=O)N(C)C[C@H]2OCCCC[C@@H](C)Oc3ccc(NC(=O)C4CCCCC4)cc3C(=O)N([C@@H](C)CO)C[C@@H]2C)cc1	.	.	.	-3	.
O=C(C[C@@H]1CC[C@H]2[C@@H](COC[C@H](O)CN2S(=O)(=O)c2ccccc2F)O1)NCc1ccccc1Cl	.	.	.	12	.
CN(C)CC(=O)N1CCCCN2[C@H](CO)[C@H](c3ccc(/C=C/c4ccccc4)cc3)[C@@H]2C1	.	.	.	0	.
Cc1cc(/C=C2\SC(=O)N(C)C2=O)c(C)n1-c1ccc(O)cc1	-4	-70*	8	-19	-74
CCOC(=O)N1CCN(C(=O)c2ccc(CS(=O)(=O)c3c(Cl)cccc3Cl)o2)CC1	-4	-77*	5	-2	-82
C[C@@H](O)C#Cc1cnc2c(c1)C(=O)N([C@@H](C)CO)C[C@H](C)[C@H](CN(C)Cc1ccccn1)O2	.	.	.	-1	.
CCC(C)c1ccccc1NC(=O)c1cc(C)no1 (stereo not drawn)	0	16	-3	-8	59*
CO[C@H]1CN(C)C(=O)c2ccc(NC(=O)c3ccccc3)cc2OC[C@@H](C)N(C(=O)C2CC2)C[C@H]1C	.	.	.	6	.
CCOC(=O)C1=C(C)NC(=O)NC1c1ccc(NC(C)=O)cc1 (stereo not drawn)	1	-1	5	.	-5
C[C@@H]1CN([C@H](C)CO)C(=O)c2cc(NS(=O)(=O)c3cccs3)ccc2O[C@@H]1CN(C)S(=O)(=O)c1cn(C)cn1	.	.	.	-3	.
O=C(C[C@H]1CC[C@@H]2[C@H](COC[C@H](O)CN2Cc2nccs2)O1)NCc1ccc(Cl)cc1	.	.	.	-9	.
Cc1cccc(NC(=O)Nc2ccc3c(c2)C(=O)N(C)[C@H]2CC[C@@H](CC(=O)O)O[C@@H]2CO3)c1	.	.	.	6	.
CCOc1ccc(N=CC2=C(O)CC(C)(C)CC2=O)cc1	-2	2	29	48*	22
CO[C@@H]1CN(C)C(=O)c2cc(NC(=O)Nc3cccc(F)c3)ccc2OC[C@H](C)N(C)C[C@H]1C	.	.	.	2	.
Oc1ccc(-c2cn3ccccc3n2)cc1	38*	5	80	3	30
O=C1C=C(Nc2ccccc2)c2ccccc2C1=O	4	47	-102	.	49
O=[N+]([O-])c1ccc(N/N=C/c2cccnc2)cc1	4	-3	22	34	11
CNC[C@H]1Oc2ccc(NC(=O)NC3CCCCC3)cc2CC(=O)N([C@H](C)CO)C[C@H]1C	.	.	.	-2	.
CC1=C(C(=O)Nc2ccccc2)C(c2ccc(C)cc2)N=C(Nc2nc3ccccc3o2)N1 (stereo not drawn)	.	38	-23	8	62*
O=C(NCCc1nc2ccccc2[nH]1)/C(=C/c1ccc(F)cc1)NC(=O)c1ccco1	2	22	2	.	64*
N=c1oc2cc(O)ccc2cc1C(=O)Nc1ccc(Cl)cc1	47*	-7	54	58*	17
COc1ccc(N2CCN(C(=O)c3ccc(-c4ccccc4)cc3)CC2)cc1	0	-5	-6	2	-18
COC1=C/C(=C/c2c(O)c(C#N)c3ccccn23)C=CC1=O	34*	-6	0	55*	-17
CSC(=NC#N)N1CCN(c2ccc(Cl)cc2)CC1	.	27	.	25	56*
SMILES	Wnt act	HSF1 inh	MITF act	esBAF inh	HSF-1 act
Clc1ccc(-c2nc(/C=N/N3CCOCC3)c3ccccn23)cc1	.	10	-4	.	53*
CC(C)c1ccc(-n2cnn(-c3ncccc3[N+](=O)[O-])c2=O)cc1	9	26	5	.	54*
COc1ccc(N2CCN(S(=O)(=O)c3cc4c(cc3C)NC(=O)CO4)CC2)cc1	1	-9	.	0	2
Oc1[nH]c2ccccc2c1C=Nc1ccccc1	45*	26	?	?	25
CCc1nnc(NC(=O)CSc2ccc(-c3nc4ccccc4[nH]3)cn2)s1	.	21	87*	?	43
CCOCC(=O)Nc1nc2ccc(OCC)cc2s1	46*	26	33	7	42
COc1ccc(S(=O)(=O)N(C)C[C@@H]2OCCCC[C@@H](C)Oc3ccc(NC(=O)CCC(F)(F)F)cc3C(=O)N([C@H](C)CO)C[C@H]2C)cc1	.	.	.	3	.
S=C(Nc1ccccc1)Nc1ccc(Cl)cn1	.	31	5	.	78*
Cc1cc(C)n2nc(/C(C#N)=C/c3ccccn3)c(C#N)c2n1	4	71	-7	-1	99*
COc1ccc(NC(=O)c2sccc2C)cn1	6	36	38	35	70*
COc1ccc(-c2csc(Nc3cccnc3)n2)cc1	.	-5	42	.	23
CCC(C)(C)C1CCc2[nH]nc(C(=O)NC3CCCCC3)c2C1 (stereo not drawn)	5	.	34	58*	.
COc1ccc(NC(=O)Nc2cccc3c2O[C@@H](CN(C)S(=O)(=O)c2ccccc2)[C@H](C)CN([C@@H](C)CO)C3=O)cc1	.	.	.	-2	.
Cc1cc(C(=O)Nc2cc(C)on2)on1	2	-3	.	-6	-2
COc1cccc(NC(=O)NCCC2=CCCCC2)c1	10	19	60	?	46
COc1cc2ccccc2nn1	3	-8	5	.	9
CC(C)C#Cc1ccc2c(c1)O[C@H](CN(C)Cc1ccccc1)[C@H](C)CN([C@H](C)CO)S2(=O)=O	.	.	.	3	.
CCOC(=O)COc1ccc2c(=O)c(-c3ccccc3)coc2c1	-2	2	20	-2	24
O=Cc1s/c(=N\S(=O)(=O)c2ccccc2)n(CCCCl)c1Cl	-22	44	-96	.	60*
C=CCOc1ccccc1CNc1ccc2c(c1)OCCO2	.	?	-34	.	-38
O=C(Nc1ccc(-c2nc3ncccc3o2)cc1)c1ccco1	27	32	104*	.	45
Cc1ccc(NN2C(=O)C=C(c3ccccc3)C2=O)cc1	-6	148	.	.	207*
CCCCNC(=S)N/N=C/c1cccc(OCC)c1O	23	52	29	.	81*
CCSc1nc2ccccc2n1CC(=O)OC	0	-4	-1	-8	3
CCn1cnc2cc(NCc3ccc(C)cc3)ccc21	.	35	119*	?	46
